# This is a sample that favours compounds with a hit; in the whole collection about 4.3% have one here.
# esBAF inh: blocks esBAF chromatin remodeling in mouse ES cells. reporter increase, % at 12.5 µM. Bmi1-luciferase knock-in reporter, 24 h; 100% = twice the neutral-well signal. 2% of 350,000 active; in the data active = activation above about 40%; inconclusive = no clear call, values can overlap the other calls;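 also: 0% = median of the plate's neutral control wells and 100% = double that signal; a rise in the Bmi1 reporter signal indicates esBAF inhibition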
# SMARCA2 act: activators of SMARCA2 function; MG213 cells, MMTV-luciferase reporter, dexamethasone, overnight; activation, % at 9.1 µM; 1% of 370,000 active; in the data active = activation above about 7.8%;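 also: 0% = vehicle wells and 100% = reference activator wells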
# HSF1 activator: increases HSF-1 driven luciferase reporter signal; NIH3T3-HGL HSF-1 luciferase reporter, MG132, 8 h; 100% = twice DMSO control signal; activation, % at 9 µM; 1.7% of 300,000 active;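 active = mean replicate activation of at least 50% with a set share of replicates each reaching 50%; inconclusive = only one of those two conditions met; inactive = mean below 50% and too few replicates reaching it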;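 also: 0% = median of the neutral control wells and 100% = twice that signal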
# Wnt bcat act: activates Wnt/beta-catenin signaling in a reporter cell assay; activator, plate reader; activation, % at 9.35 µM; 1.2% of 300,000 active; AID 743398; in the data active = activation above about 30%, passing the limit was not always enough; inconclusive = no clear call, values can overlap the other calls;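 also: 0% = neutral control wells and 100% = positive control wells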
# MITF act: MITF TRPM1 promoter activation in melanoma cells | SK-MEL-5 TRPM1-promoter luciferase, 24 h; % of positive control, neutral wells = 0 | activation, % at 12.5 µM | 0.75% of 300,000 active;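 active = mean activation of at least 80% with every replicate also reaching 80%; inconclusive = mean reaches 80% but some replicate falls short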;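 also: 0% = neutral control wells and 100% = parthenolide positive control wells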
# HSF1 inh: HSF1 inhibition; NIH3T3-HGL HSE-luciferase, MG132-induced, luminescence 8 h; stronger effect = lower value; 0.77% of 300,000 active; AID 2098; activity change, negative = inhibition, % at 7.5 µM (by protocol);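 active = more than half of replicate wells show activity change below -50%, luminescence cut by over half; inconclusive = some wells, but at most half, below -50%; inactive = no replicate well below -50%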;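 also: luciferase reports HSF-1 transcriptional activity via heat shock element; 0% = median of DMSO wells and -100% = zero luminescence signal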
# The depositor's hits bear a star; ? = inconclusive; / = not tested or not shown.
SMILES,esBAF inh,SMARCA2 act,HSF1 activator,Wnt bcat act,MITF act,HSF1 inh
COc1ccc(C(=O)Nc2ccc3c(c2)OCCO3)cc1Br,48*,4,33,2,/,38
O=C(CCc1ccccc1)Nc1cccc([N+](=O)[O-])c1,8,-3,-82,0,7,-76*
CC1CCN(Cc2nc(-c3ccccc3)no2)CC1,55*,5,26,/,/,16
CCOc1ccc(N2C(=O)c3ccccc3C2O)cc1 (centres undefined),?,4,10,43*,/,-1
COc1cc(=O)[nH]c(SCC(=O)Nc2nc3c(s2)CCCC3)n1,-7,-3,-89,3,-13,-86*
C[C@H]1CN([C@@H](C)CO)S(=O)(=O)c2ccc(-c3ccc(C#N)cc3)cc2O[C@H]1CN(C)Cc1cccc(F)c1,-6,/,/,/,/,/
O=C(Nc1sc2c(c1CN1CCOCC1)CCC2)c1ccc(F)cc1,-2,0,35,1,-1,30
O=c1c2cccc3c2c(nn1CN1CCOCC1)-c1ccccc1-3,0,/,13,/,-27,0
CC(C)OCCCn1c(-c2ccco2)nc2nc3ccccc3nc21,-7,7.9*,29,/,8,2
O=C(Nc1ccc2c(c1)OCO2)c1noc2c1CCCCC2,/,2,24,/,3,3
CC(=O)c1ccc(Nc2ccc(-c3ccccc3C)nn2)cc1,83*,6,19,39*,85*,21
CCOc1ccc(C2c3cc(OC)c(OC)cc3CC(=O)N2c2ccccc2)cc1 (centres undefined),-5,1,18,/,-10,4
Cc1cc(OC(C)C(N)=O)nc(-c2ccccc2)n1 (centres undefined),10,0,6,39*,-4,-1
Fc1ccccc1CSc1nc2ccccc2[nH]1,-8,6,71*,4,/,33
O=C(c1cc(COc2cccc(C(F)(F)F)c2)on1)N1C[C@H]2CC[C@H]1C2,58*,3,33,13,65,16
CSc1ccc(CN(C)Cc2cc(=O)oc3c(C)c(C)ccc23)cc1,-3,-4,-75,3,-3,-69*
COc1ccccc1S(=O)(=O)N1CC[C@@H]2[C@H]1c1cc(-c3ccccc3F)ccc1N[C@@H]2CO,-3,/,/,/,/,/
CCNc1nc(NCC)n2c(SCC(=O)c3ccc(C(C)C)cc3)nnc2n1,/,-3,51*,-2,1,-4
Cc1ccc(Cl)cc1NC1=C/C(=N\S(=O)(=O)c2cccs2)c2ccccc2C1=O,-70,-5,-95,5,-89,-94*
O=C(c1ccc(Br)cc1)N1CCC(C(=O)N2CCN(c3ccccc3)CC2)CC1,/,-3,-5,-1,-4,2
O=C(CN1C(=O)CC(c2ccccc2)=Nc2ccccc21)NCc1ccco1,2,-6,71*,-5,/,17
Nc1nc2nn(-c3ccccc3)nc2c(=O)[nH]1,-22,5,55*,16,49,21
CCNC(=O)C[C@H]1C=C[C@H](NC(=O)C2CCOCC2)[C@@H](CO)O1,-1,/,/,/,/,/
O=C(Nc1ccc2ncccc2c1)c1ccccc1,-5,-1,4,-1,-10,0
CCOC(=O)c1ccc(NC(=S)N2CCCC(C(=O)N3CCCC3)C2)cc1 (centres undefined),-3,-2,-34,0,-3,-17
SMILES,esBAF inh,SMARCA2 act,HSF1 activator,Wnt bcat act,MITF act,HSF1 inh
COc1ccc(/C(C)=N/NC(=S)NCc2ccco2)cc1,/,-4,73*,-1,-4,48
Fc1ccc(Nc2nc3ccccc3s2)cc1,46*,2,26,-1,67,17
Cc1ccc(NC(=O)CSc2nccn2Cc2ccco2)cc1,56*,5,33,21,54,7
CCNC(=O)C[C@H]1CC[C@@H]2[C@@H](COc3ccc(NC(=O)Nc4ccccc4Cl)cc3C(=O)N2C)O1,2,/,/,/,/,/
COc1cccc(CN(C)C(=O)c2cc(COc3c(F)cccc3F)on2)c1,3,3,?,1,8,5
O=S(=O)(N[C@H]1CC[C@H](CCn2cc(C3(O)CCCC3)nn2)O[C@@H]1CO)c1ccc(Cl)cc1,14,/,/,/,/,/
CO[C@@H]1CN(C)C(=O)c2cc(NC(=O)C3CC3)ccc2OC[C@@H](C)N(CCc2ccccc2)C[C@@H]1C,0,/,/,/,/,/
CC(C)n1nnnc1C1c2ccccc2C(=O)N1CCc1c[nH]c2ccccc12 (centres undefined),/,3,/,9,/,/
Cc1sc2nc(CSc3cccc(C(F)(F)F)c3)[nH]c(=O)c2c1C,0,0,82*,0,0,33
O=C(CSc1nnc(-c2ccncc2)n1Cc1ccco1)N1c2ccccc2Sc2ccc(Cl)cc21,3,0,70*,0,-8,63
Clc1cccc(-c2nc(NCCCN3CCOCC3)c3ccccc3n2)c1,-7,-3,6,0,-2,-4
CCOc1ccc(/C=N/n2cc(-c3ccccc3)[nH]c2=S)cc1,45*,-2,22,18,1,2
O=C1NC[C@H](c2ccccc2)OC(=O)[C@@H](Cc2ccc(F)cc2)C/C=C\C[C@H]1CC(=O)N(CCO)Cc1ccccc1,45*,-1,/,6,-20,/
C[C@H](CO)N1C[C@H](C)[C@H](CN(C)C(=O)c2ccncc2)OCCCC[C@H](C)Oc2ccc(NS(C)(=O)=O)cc2C1=O,3,/,/,/,/,/
CC(C)(C)c1csc(NC(=O)c2ccc3nccnc3c2)n1,/,6,38,/,114*,4
C=CCc1c(C)nc2ccc(C(=O)OCC)cc2c1Cl,53*,-4,8,2,44,6
C=CCn1cccc(C(=O)Nc2ccc(SC)cc2)c1=O,55*,2,-28,25,76,-17
O=C(Nc1ccc(Cl)cc1)Nc1nnc(Cc2ccc([N+](=O)[O-])cc2)s1,/,0,17,48*,-3,-3
COC(=O)c1ccc(NC(=O)CSc2nnc(C)n2-c2ccccc2)cc1,/,-1,6,/,3,3
C=CCOC(=O)/C(=C/c1cccc2ccccc12)NC(=O)c1ccccc1,/,3,72*,16,16,54
O=C(O)/C=C/c1ccc(-c2cccc(C(F)(F)F)c2)o1,6,-1,18,/,9,6
O=C(NCC[C@H]1CC[C@@H](NC(=O)C2CCCC2)[C@H](CO)O1)Nc1ccc(Cl)cc1,19,/,/,/,/,/
O=c1[nH]c2ccccc2nc1/C=C/c1ccc(O)cc1,51*,4,39,10,61,36

# Assay outcomes deposited in PubChem BioAssay by several laboratories.
